{"source": "ChEMBL document CHEMBL1201862", "about": "“PubChem BioAssay data set” (2004)", "note": "Out of some 42,000 sequences screened, about 3,100 (7.4%) were called active. No stated cut-off is given here; in the data, active = GI50 up to about 1.1 µM and inactive = higher. Not all results are given here. Measured potencies and affinities stand elsewhere."}
{"tested_on": "Hs-578T", "units": {"GI50": "µM"}}
{"substance": "CISPLATIN, CHEMBL11359", "GI50": 4.98}
{"substance": "[Bis(aminomethyl)tetramethylenesilane]tetrachloropaltinum(IV), CHEMBL2146189", "GI50": 21.2}
{"substance": "[Bis(aminomethyl)dimethylsilane]tetrachloroplatinum(IV), CHEMBL2146190", "GI50": "> 100"}
{"substance": "[Bis(aminomethyl)pentamethylenesilane]dichloropaltinum(II), CHEMBL2146202", "GI50": 1.18}
{"substance": "[Bis(aminomethyl)tetramethylenesilane]dichloropaltinum(II), CHEMBL2146205", "GI50": 32.4}
{"substance": "[Bis(aminomethyl)pentamethylenesilane]tetrachloropaltinum(IV), CHEMBL2146204", "GI50": 28.8}
